Bioassay records deposited in PubChem by National Center for Advancing Translational Sciences (NCATS).
Epigenetic derep = regulators of epigenetic silencing causing reporter derepression in mouse cells. murine LDR cells, GFP reporter derepression, 30 h. Potency, µM (doses to about 53.9 µM), for inactives: at the top dose GFP activation, hits mostly activators. 280,000 compounds, 0.2% hits; active = well fitted activation curve with a large enough effect; also: potency is read from the fitted curve at half-maximal effect; % of control where 0% means no effect; nearly all actives have a fitted effect of over 60% in size
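In this reporter-derepression format, murine cells bearing a silenced integrated CMV-GFP locus incubate with test compound (30 h, 37 C), then are washed and imaged; fluorescent objects of 20–120 um count as induced cells.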
D1 antag = human D1 dopamine receptor antagonism; P21728; HEK293 TREx D1 cells, calcium flux, dopamine EC80; stronger effect = lower value; activity change, negative = inhibition, % at 10 µM; 360,000 compounds, 3.2% hits; in the data active = activity change below about -30%; also: % is scaled to controls: 0 for no effect and ±100 for the full control effect
Target sequence (P21728 whole entry, looked up): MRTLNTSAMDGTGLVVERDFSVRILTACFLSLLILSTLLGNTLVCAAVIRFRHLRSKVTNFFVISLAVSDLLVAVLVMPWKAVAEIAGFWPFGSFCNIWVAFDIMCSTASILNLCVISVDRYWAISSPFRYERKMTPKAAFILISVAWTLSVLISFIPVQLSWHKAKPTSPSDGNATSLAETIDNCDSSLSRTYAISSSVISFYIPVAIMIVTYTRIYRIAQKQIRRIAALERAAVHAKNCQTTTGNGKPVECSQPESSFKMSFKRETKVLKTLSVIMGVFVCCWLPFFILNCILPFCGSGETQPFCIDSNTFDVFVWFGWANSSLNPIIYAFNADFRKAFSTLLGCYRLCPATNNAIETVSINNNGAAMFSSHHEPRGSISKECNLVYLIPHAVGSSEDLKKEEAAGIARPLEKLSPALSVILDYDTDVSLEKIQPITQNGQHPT
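Tetracycline-induced HEK293 Trex D1 cells, force-coupled to calcium, dye-loaded; compounds added and read 180 s, then EC80 dopamine added and calcium flux tracked kinetically another 180 s.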
D1 ag = activates the human D1 dopamine receptor | HEK293 T-REx D1 cells, calcium flux, agonist mode | activation, % at 2 µM | 360,000 compounds, 1% hits; also: 0% is about no effect
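Tetracycline-induced HEK293 TREx D1 cells, force-coupled to calcium signalling, were dye-loaded with a no-wash calcium kit. Compound was pin-added after a 10 s baseline. Fluorescence was read kinetically at 1 cycle/s for 180 s, with calcium rises flagged as agonism.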
TRHR ag = agonists of human TRH receptor; AID 493084; TRHR cells, calcium flux fluo-8, FDSS agonist mode; 360,000 compounds, 0.18% hits; activation, % at 2 µM; also: 0% is about no effect
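In this calcium-flux screen, cells bearing human TRHR are dye-loaded with fluo-8, baselined for 10 cycles, then exposed to library compounds; positive kinetic calcium responses during the agonist phase mark hits, with TRH as control.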
TRHR PAM = allosterically enhances the human TRH receptor | P34981 | TRHR cells, fluo-8 calcium fluorescence, EC20 TRH enhancement | enhancement, % at 2 µM | 360,000 compounds, 0.66% hits | AID 493056; in the data active = enhancement above about 30%; also: 0% is about no effect
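TRHR-expressing cells loaded with fluo-8 calcium dye were read kinetically (ex 480/em 530) during compound addition, then stimulated with an EC20 of TRH (10 nM final). Enhancement of the Gq-mediated intracellular calcium response was scored.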
D1 potentiator = human D1 dopamine receptor positive modulation | P21728 | HEK293 TREx D1 cells, calcium flux, dopamine EC20 potentiation | potentiation, % at 10 µM | 360,000 compounds, 0.036% hits | AID 504651; in the data active = potentiation above about 30%; also: 0% is about no effect
Starred values were filed as active, the others as inactive; ? = inconclusive; · = no result shown; ! = not confirmed by another sample; [ ] = another dose, or the depositor's remark. Most compounds without a hit are left out; they make up all but 4.6% or so of the library. Rule as the data show it, unless noted: active = activation above about 30%; inactive = the rest.

SMILES	Epigenetic derep	D1 antag	D1 ag	TRHR ag	TRHR PAM	D1 potentiator
COc1ccccc1C(=O)Nc1c(C(=O)NC(C)(C)C)oc2ccccc12	4%	64	33*	1	12	33*
O=C(Nc1ccc(F)cc1)C1CCN(S(=O)(=O)c2ccc3c(c2)CCCN3C(=O)C2CCC2)CC1	1%	-22	0	0	-2	-6
COc1ccc(CCNC(=O)CC2SC(=NCc3ccccc3OC)NC2=O)cc1 (centres undefined)	-3%	-9	-3	0	-3	0
Cc1cccc(NC(=O)CCS(=O)(=O)c2ccc3c(c2)n(C)c(=O)c(=O)n3C)c1C	-8%	-1	-3	-1	-5	0
CS(=O)(=O)N(CC(=O)NCCc1ccccc1)C1CCCCC1	2%	·	-2	0	40*	0
FC(F)(F)c1cccc(NC(=S)NCc2ccc(Cl)cc2)c1	2%	-51*	24	3	-2	-8
Oc1ccc(NCc2ccccc2OCc2ccc(Cl)cc2)cc1	1%	-3	0	0	47*	-3
Cc1cc(C)cc(-n2ccnc2SCC(=O)c2c(N)n(C3CC3)c(=O)[nH]c2=O)c1	·	7	4	0	2	·
CCc1ccc2[nH]c(=O)c(C(c3nnnn3Cc3ccc(OC)cc3)N3CCOCC3)cc2c1 (centres undefined)	3%	-44*	0	0	4	4
Cc1ccc(C2CC(=O)Oc3cc(O)ccc32)cc1 (centres undefined)	2%[96.6 µM]	-30*	5	3	1	-5
O=C(c1ccccc1)N1CCN(Cc2c[nH]c3ccccc23)CC1	0%	16	6	0	-6	-7
Cc1onc(-c2ccccc2)c1C(=O)OCC(=O)NC(C)c1ccc(Cl)cc1 (centres undefined)	·	-10	71*	4	-3	·
CCCCOC(=O)C[N+](C)(C)CCOC1CC2CCC1(C)C2(C)C (centres undefined)	0%	2	0	0	6	-2
O=S(=O)(Nc1cccc2ccccc12)c1cccc2ccccc12	·	-43*	3	0	-2	-6
Cc1nn(CCCC(=O)NCc2ccccc2)c(=O)c2cc3sccc3n12	1%	-32*	-2	0	2	1
O=C(CCNC(=O)c1ccco1)Nc1ccc(OC(F)F)c(Cl)c1	·	-31*	2	0	-6	-8
Fc1ccc(-c2cc(C(F)(F)F)nc(NCC3CCCO3)n2)cc1 (centres undefined)	-1%	42	32*	-1	6	2
O=C(N/N=C/c1ccc([N+](=O)[O-])cc1)c1ccc(NS(=O)(=O)c2cccs2)cc1	·	-11	1	5	-1	-4
CC(=O)Nc1ccc(OS(=O)(=O)c2c(C)cc(C)cc2C)cc1	-2%	-66*	4	1	-5	-2
Cc1cccc(C)c1NC(=O)c1oc2c(c1C)-c1nn(Cc3ccccc3)cc1CC2	4%	-16	0	0	-1	3
COc1ccc(CCNC(=O)COC(=O)c2ccc(C)s2)cc1OC	·	-33*	7	0	-2	-12
O=C(CCNC(=O)c1ccccc1)Oc1ccc([N+](=O)[O-])cc1	2%	-46*	6	1	-4	-6
CCOc1ccc(-c2nnc(SCC(=O)NCCC(C)C)nc2-c2ccc(OCC)c(OC)c2)cc1OC	0%	5	5	-1	-3	-2
COc1ccccc1CNC(=O)C1CCCN(c2nc3ccccc3n3cccc23)C1 (centres undefined)	2%	2	0	0	7	1
CCc1cc(C(=O)Nc2c(C)nn(Cc3ccc(C)cc3)c2C)no1	-2%	-9	-1	-2	3	2
SMILES	Epigenetic derep	D1 antag	D1 ag	TRHR ag	TRHR PAM	D1 potentiator
Cc1cccc(NC(=O)CC2SC(=NC3CCCCC3)NC2=O)c1 (centres undefined)	2%	-33*	2	0	3	-1
COC(=O)c1ccccc1NC(=O)C1CCN(C(=O)c2ccc(OC)cc2)CC1	-1%	-33*	1	0	-5	-13
Cc1cccc(C)c1OCC(=O)Nc1c(C)nn(C)c1C	·	0	2	1	-8	-2
CCc1ccc(-n2nc(CO)c(C(=O)NC(C)c3ccc(Cl)cc3)n2)cc1 (centres undefined)	-5%	21	3	1	19	-1
COc1cccc(NC(=O)CSc2nc3ccccc3c(=O)n2C)c1	·	1	50*	-1	-4	7
COc1cccc(C(=O)N2CCN(Cc3ccccc3C(F)(F)F)CC2)c1	0%	-10	9	0	2	-2
COc1ccc(C)c2sc(N(Cc3cccnc3)C(=O)c3cccs3)nc12	1%	·	-3	0	-4	3
CCOC(=O)c1c(C)[nH]c(C)c1S(=O)(=O)N1CCCC(C(=O)Nc2ccc(C)c(N(C)C)c2)C1 (centres undefined)	-3%	25	1	0	0	-2
COc1ccc(C(=O)Nc2ccc(C(=O)Nc3cccc(C)c3)cc2)cc1	·	-31*	2	0	0	-5
Cc1ccc(-n2ncc(C(=O)NCc3ccccn3)c2C2CCN(C(=O)OC(C)(C)C)CC2)cc1C	-1%	6	-1	-1	-13	-2
O=C(OCCN1C(=O)c2cccc3c(N4CCOCC4)ccc(c23)C1=O)c1ccc(Cl)cc1Cl	?	-37*	165*	71*	6	-10
COc1ccc(NC(=O)c2ccc3c(c2)CCN3S(=O)(=O)c2ccc(C)cc2)cc1Cl	-3%	-1	2	3	2	3
CC(=O)Nc1sc2c(c1-c1nc3ccccc3s1)CCN(C(C)C)C2	4µM*	-13	74*	130*	-4	9
O=C(CCC(=O)Nc1ccc(F)cc1)N/N=C/c1ccncc1	5%	-9	3	0	2	0
COC(=O)c1ccc(OCCOc2ccccc2)cc1	-2%	-13	3	0	-3	-2
CC(C)CN(C(=O)COC(=O)c1ccccc1SCC(=O)NC1CCCCCC1)C1CCS(=O)(=O)C1 (centres undefined)	0%	-42*	1	0	2	2
Cc1ccc(C(=O)NC(=S)Nc2ccc(CN3CCCCC3)cc2)c(C)c1	0%	-42*	12	0	-5	-11
